Among the data in PubChem BioAssay AID492953 (The Scripps Research Institute Molecular Screening Center, 2010) are inhibition values, retold here.

Hit rate of the full screen: of about 340,000 compounds, about 4,200 (1.2%) were called active.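 The calls were made as follows: active = inhibition above the mean of all tested compounds plus 3 SD (cut at about 24% in these data); inactive = the rest.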 The full list was thinned out, with actives kept by preference.

One may read the inhibition as the relative decrease from the control value, in per cent.

The target of the experiment is Platelet-activating factor acetylhydrolase IB subunit alpha2 (Homo sapiens) (UniProt P68402). Description: inhibition of PAF acetylhydrolase 1b subunit 2 – biochemical, fluorescence polarization, human, primary screen (AID 492953).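 Also: 0% = enzyme with DMSO and 100% = wells lacking PAFAH1B2.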 As to conditions: recombinant PAFAH1B2, FP-rhodamine activity probe, at 3.39 µM, hits give high values. In general terms: Fluorescence polarisation rises when a labelled molecule tumbles more slowly, as on binding a larger partner.
Sequence of Platelet-activating factor acetylhydrolase IB subunit alpha2 (Homo sapiens) (P68402 whole entry, looked up): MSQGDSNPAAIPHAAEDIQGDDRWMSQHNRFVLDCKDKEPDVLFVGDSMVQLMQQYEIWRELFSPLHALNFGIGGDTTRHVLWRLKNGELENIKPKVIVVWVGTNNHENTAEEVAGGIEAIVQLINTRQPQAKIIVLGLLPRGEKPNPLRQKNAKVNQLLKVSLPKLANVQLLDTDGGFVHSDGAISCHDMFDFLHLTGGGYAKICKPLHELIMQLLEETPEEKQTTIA
For `CC(=O)Nc1ccc(S(=O)(=O)NC2(C(F)(F)F)C(=O)NC(C)=C2C#N)cc1` (stereo unspecified), the inhibition was 0.09% (inactive).
In the case of `Cn1cnnc1SCC(=O)NNC(=O)COc1ccc(Br)cc1` it was 8.93% (inactive).
Under `CCCCCCSc1nsc(N)n1` stands 3.17% (inactive); under `CCOc1cc(/C=C(/C#N)c2ccc(Cl)cc2)cc(Cl)c1OCC(=O)O`, 71.1% (active).
Under `CC12CCC(=O)N1C(C(=O)NCCN1C(=O)S/C(=C\c3ccccc3F)C1=O)CS2` (stereo unspecified) stands -0.86% (inactive); under `CCOC(=O)N1CCN(c2cc(C)c([N+](=O)[O-])cc2F)CC1`, 6.77% (inactive).
As to `O=C(CSc1nc(C2CC2)nc2ccccc12)Nc1ccc2c(c1)OCCO2`, the inhibition is 38% (active).
In the case of `CN(Cc1cc2cc(F)ccc2[nH]1)Cc1nc(-c2cnccn2)no1`, the inhibition is 3.21% (inactive).
In the case of `O=C(NCCc1ccccn1)c1nc(Cn2cc([N+](=O)[O-])cn2)no1` it was -4.12% (inactive).
For `O=C(O)CC/C(=C\c1cc2c(cc1Br)OCO2)c1nc2ccccc2s1`, the inhibition was 27.5% (active).
Under `O=C(CN1C(=O)CSC1=O)N1CCCC(Nc2ccc(F)cc2)C1` (stereo unspecified) stands -1.15% (inactive); under `CC1C(C)N(C(=O)CCl)c2ccccc2N1C(=O)CCl` (stereo unspecified), 2.69% (inactive).
Under `Nc1cc(OC(=O)c2ccccc2Br)nn1S(=O)(=O)c1ccccc1` stands -1.3% (inactive).
Under `COc1ccc(CNCCCNCc2ccc(OC)c(OC)c2)cc1OC` stands 2.53% (inactive); under `CCCCN(C(=O)/C=C/c1ccco1)c1c(N)n(CC(C)C)c(=O)[nH]c1=O`, -1.15% (inactive); under `Cc1ccc(COc2ccc(/C=N/NC(=O)CN3CCCCC3)cc2)cc1`, 25.1% (active).
Consider `CCn1cc(C(=O)NC2CCCCCC2)c(=O)c2cc(S(=O)(=O)N3CCCCC3)ccc21`, for which the inhibition was 0.07% (inactive).
In the case of `CC1CCN(C(=S)c2cccc([N+](=O)[O-])c2)CC1` it was 19.4% (inactive); in that of `Cc1ccc(C(=O)COC(=O)CCN2C(=O)C3C4CC(C(Br)C4Br)C3C2=O)cc1` (stereo unspecified), -1.23% (inactive).
`CCOC(=O)CN/C=C(\C#N)c1ccc(F)cc1`: the inhibition is -0.66% (inactive).
Under `CCc1nn(CC(=O)N2CCN(c3cc(C)ccc3C)CC2)c(=O)c2cc3occc3n12` stands 2.35% (inactive); under `O=C(NC1CCC(O)CC1)c1ccc(S(=O)(=O)NCc2ccco2)cc1` (stereo unspecified), 4.89% (inactive).
With `CCOC(=O)C1Sc2[nH]c(=O)sc2C(c2ccc(Cl)cc2)C1C(=O)OCC` (stereo unspecified), the inhibition is 27% (active).
In the case of `O=C1/C(=C\c2ccc([N+](=O)[O-])cc2)CS(=O)(=O)C/C1=C/c1ccc([N+](=O)[O-])cc1` it was -2.78% (inactive); in that of `C[C@@H](NC(=O)[C@@H]1Cc2ccccc2CN1)C(=O)NC1CCCC1`, 1.64% (inactive).
Regarding `Nc1cccnc1Sc1ccccc1`, the inhibition was 4.02% (inactive).
On to `CC(=O)c1c(C)[nH]c(C(=O)Nc2cc(S(=O)(=O)N(C)C)ccc2C)c1C`, for which the inhibition was 2.08% (inactive).
Under `COc1ccc(C2(CNC(=O)Cc3ccc(OC)c(OC)c3)CCCC2)cc1` stands -0.19% (inactive); under `CCCCNC(=O)CN1C(=O)NC(Cc2ccccc2)(Cc2ccccc2)C1=O`, 2.58% (inactive); under `O=c1[nH]c(CCl)nc2cc(-c3ccc(Cl)cc3)sc12`, 43.4% (active).
Under `O=C(Cc1ccccc1)Nc1cccc(NC(=O)c2ccccc2)c1` stands 3.28% (inactive); under `CCCCNC(=O)N(O)C1N(/N=C/c2ccccc2O)C(=S)SC1(C)C` (stereo unspecified), 4.39% (inactive).
Under `COc1ccc(CN2CCN(C(=O)c3cc(C4CC4)nn3-c3ccccc3)CC2)cc1F` stands 2.17% (inactive).
In the case of `CCOc1ccc(NC(=O)CSc2nc3ccccc3c(=O)n2Cc2cccs2)cc1`, the inhibition was 6.05% (inactive).
In the case of `COc1ccc(-c2cc(C(F)(F)F)nc(S(C)(=O)=O)n2)cc1OC` it was -1.46% (inactive); in that of `O=C(Nc1ccccc1)Oc1cccc2cccnc12`, 3.18% (inactive); in that of `CCCc1[nH]nc2c1C(C1CC=CCC1)C(C#N)=C(N)O2` (stereo unspecified), 27.5% (active).
As for `O=C(O)CSc1nnc(-c2ccc3c(c2)OCO3)n1-c1ccccc1`, the inhibition was 0.01% (inactive).
For `CC1(C)Cc2ccccc2/C(=C/C(=O)c2ccccc2)N1`, the inhibition is -0.07% (inactive).
In the case of `CC1CCN(S(=O)(=O)c2ccc(S(=O)(=O)NCc3ccco3)cc2)CC1` it was 29.6% (active); in that of `COc1ccc(Cl)cc1NC(=O)CCS(=O)(=O)c1ccc(Br)cc1`, 10% (inactive).
In the case of `CCN(Cc1ccccc1)S(=O)(=O)c1cc2c3c(c1)CCN3C(=O)CC2` it was 8.31% (inactive); in that of `CCOc1cc(/C=N/NC(=O)CN2CCCCC2)ccc1O`, 1.96% (inactive).
In the case of `CC(=O)N1CCOc2ccc(S(=O)(=O)N3CCN(c4cccc(C(F)(F)F)c4)CC3)cc21` it was 3.14% (inactive).
On to `COc1ccc(N(Cc2ccccc2)S(=O)(=O)c2cccc(C(=O)O)c2)cc1`, for which the inhibition was -0.1% (inactive).
Under `Cc1cccc(C=CC(=O)c2ccc(Cl)cc2)c1` stands -1.7% (inactive); under `CCCc1cc(=O)[nH]c(SCc2ccc(C#N)cc2)n1`, 25.2% (active); under `CCN(CC)CCn1c2ccc(Cl)cc2c2nc(C)sc21`, -5.01% (inactive).
In the case of `CCN(CC)C(=O)Oc1ccc(Br)cc1C(=O)Nc1ccc(F)c(Cl)c1` it was 7.03% (inactive); in that of `NNC(=O)CSc1nnc(-c2ccccc2)n1-c1ccccc1`, 17.7% (inactive).
In the case of `O=c1[nH]c(/C=C\c2cccc(C(F)(F)F)c2)nc(O)c1[N+](=O)[O-]` it was 27.5% (active); in that of `CCCCC1S/C(=N/N=C/c2cccs2)NC1=O` (stereo unspecified), 8.36% (inactive).
With `O=C(O)CCCCCCCCCC[n+]1ccccc1`, the inhibition was 1.11% (inactive).
Under `O=C(NCCc1c[nH]c2ccc(Cl)cc12)c1ccc([N+](=O)[O-])cc1` stands 3.76% (inactive); under `CC1=NN(/C(=N\c2nnc(C)s2)Nc2ccccc2)[C@H](c2ccc(C)cc2)S1`, 6.77% (inactive).
For `CC(C)Cn1c(N2CCN(C(=O)/C=C/c3ccccc3)CC2)nc2ccccc21`, the inhibition was 28.8% (active).
`Cc1ccc(CN(C)Cc2cc(=O)oc3cc(C)c(Cl)cc23)cc1`: the inhibition is 28.5% (active).
In the case of `O=C(CC1CCCCC1)NCc1ccccc1` it was 2.39% (inactive).
In the case of `COc1ccc(CC(NC(C)=O)C(=O)NC2CCN(C(=O)Nc3ccc(C#N)cc3)CC2)cc1OC` (stereo unspecified) it was 2.86% (inactive).
Under `CC1=C(C(=O)OCC2CCCCC2)C(c2ccc(F)cc2)NC(=O)N1` (stereo unspecified) stands 9.14% (inactive).
With `O=c1cc(-c2ccccc2)nc(N2CCCCC2)[nH]1`, the inhibition was -3.66% (inactive).
